# Laboratory results: PubChem BioAssay AID1159580 (chemical genetic matrix, 2015)
# Several values for one entry are separate records, joined by “and”; a condition that tells them apart may be missing. Identical values can stand only once. The campaign covered roughly 5,500 compounds. About 2,000 (36%) were called active. About 18% were inconclusive and are not listed. This is one part of the list. A number with no mark means an inactive call. Rule as the data show it: active = normalized growth mostly below about 0.91 (no sharp cut-off); inconclusive = no clear call, values can overlap the other calls; inactive = mostly above about 0.92.
# Test: chemical genetic growth profiling, strain panel (AID 1159580);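 also: tested at 20 µM; growth read once vehicle control cultures reached saturation at 30 °C; 1 = growth at the plate median or of vehicle wells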
# Settings: S. cerevisiae deletion strains, growth OD
structure (smiles),measurement,setting,value
CCC(C)C(=O)O[C@@H]1C[C@@]2(C)[C@H](c3ccoc3)OC(=O)CC23OC2(C)OC34[C@H](OC(=O)C(C)C)[C@@]3(O)[C@@H](OC(=O)C5(C)OC5C)[C@@]5(C)C[C@]3(O)[C@@](C)([C@H]5CC(=O)OC)C14O2 (stereo partly drawn),normalized growth,"locus YAL021C, strain ccr4, stronger effect = lower value",1.03
same,normalized growth,"locus YAL026C, strain drs2, stronger effect = lower value",0.981
same,normalized growth,"locus YAL030W, strain snc1, stronger effect = lower value",0.996
same,normalized growth,"locus YBL061C, strain skt5, stronger effect = lower value",1
same,normalized growth,"locus YBR009C, strain hhf1, stronger effect = lower value",1.02
same,normalized growth,"locus YBR021W, strain FUR4, stronger effect = lower value",1.07
same,normalized growth,"locus YBR023C, strain chs3, stronger effect = lower value",1
same,normalized growth,"locus YBR171W, strain sec66, stronger effect = lower value",0.988
same,normalized growth,"locus YBR229C, strain ROT2, stronger effect = lower value",1.01
same,normalized growth,"locus YBR231C, strain swc5, stronger effect = lower value",0.996
same,normalized growth,"locus YBR279W, strain paf1, stronger effect = lower value",0.995
same,normalized growth,"locus YCL011C, strain gbp2, stronger effect = lower value",1
same,normalized growth,"locus YCL016C, strain dcc1, stronger effect = lower value",1.01
same,normalized growth,"locus YCL029C, strain bik1, stronger effect = lower value",0.994
same,normalized growth,"locus YCL061C, strain MRC1, stronger effect = lower value",1
same,normalized growth,"locus YCL069W, strain vba3, stronger effect = lower value",0.995
same,normalized growth,"locus YCR088W, strain abp1, stronger effect = lower value",0.999
same,normalized growth,"locus YDL005C, strain med2, stronger effect = lower value",1.02
same,normalized growth,"locus YDL035C, strain GPR1, stronger effect = lower value",0.974
same,normalized growth,"locus YDL040C, strain nat1, stronger effect = lower value",0.996
same,normalized growth,"locus YDL074C, strain BRE1, stronger effect = lower value",1.01
same,normalized growth,"locus YDL101C, strain DUN1, stronger effect = lower value",1.03
same,normalized growth,"locus YDL185W, strain tfp1, stronger effect = lower value",1.01
same,normalized growth,"locus YDL192W, strain arf1, stronger effect = lower value",0.987
same,normalized growth,"locus YDR001C, strain nth1, stronger effect = lower value",0.999
same,normalized growth,"locus YDR069C, strain doa4, stronger effect = lower value",0.991
same,normalized growth,"locus YDR101C, strain arx1, stronger effect = lower value",0.977
same,normalized growth,"locus YDR137W, strain rgp1, stronger effect = lower value",0.651 (active)
same,normalized growth,"locus YDR150W, strain NUM1, stronger effect = lower value",1
same,normalized growth,"locus YDR159W, strain sac3, stronger effect = lower value",0.981
same,normalized growth,"locus YDR162C, strain NBP2, stronger effect = lower value",0.993
same,normalized growth,"locus YDR195W, strain ref2",1.03
same,normalized growth,"locus YDR297W, strain sur2, stronger effect = lower value",0.992
same,normalized growth,"locus YDR318W, strain mcm21, stronger effect = lower value",1.01
same,normalized growth,"locus YDR334W, strain swr1, stronger effect = lower value",1
same,normalized growth,"locus YDR335W, strain msn5, stronger effect = lower value",0.997
same,normalized growth,"locus YDR388W, stronger effect = lower value",1.01
same,normalized growth,"locus YDR392W, strain spt3, stronger effect = lower value",0.998
same,normalized growth,"locus YDR502C, strain sam2, stronger effect = lower value",1.03
same,normalized growth,"locus YEL003W, strain gim4, stronger effect = lower value",1
same,normalized growth,"locus YEL037C, strain rad23, stronger effect = lower value",1.01
same,normalized growth,"locus YEL061C, strain CIN8 (second series), stronger effect = lower value",1
same,normalized growth,"locus YEL061C, strain CIN8, stronger effect = lower value",1
same,normalized growth,"locus YER015W, strain faa2, stronger effect = lower value",1.01
same,normalized growth,"locus YER016W, strain bim1, stronger effect = lower value",1
same,normalized growth,"locus YER110C, stronger effect = lower value",1.02
same,normalized growth,"locus YER111C, strain swi4, stronger effect = lower value",0.99
same,normalized growth,"locus YER155C, strain BEM2 (second series), stronger effect = lower value",1.02
same,normalized growth,"locus YER155C, strain BEM2, stronger effect = lower value",1.01
same,normalized growth,"locus YER167W, strain BCK2, stronger effect = lower value",0.995
same,normalized growth,"locus YFR010W, strain ubp6, stronger effect = lower value",1.01
same,normalized growth,"locus YGL078C, strain dbp3, stronger effect = lower value",1.03
same,normalized growth,"locus YGL086W, strain mad1, stronger effect = lower value",1.02
same,normalized growth,"locus YGL167C, strain pmr1, stronger effect = lower value",0.993
same,normalized growth,"locus YGL173C, strain kem1, stronger effect = lower value",0.977
same,normalized growth,"locus YGL227W, strain vid30, stronger effect = lower value",0.992
same,normalized growth,"locus YGL240W, strain doc1, stronger effect = lower value",1
same,normalized growth,"locus YGL248W, strain PDE1, stronger effect = lower value",1.03
same,normalized growth,"locus YGL253W, strain hxk2, stronger effect = lower value",0.986
same,normalized growth,"locus YGR135W, strain pre9, stronger effect = lower value",1.06
same,normalized growth,"locus YGR252W, strain gcn5, stronger effect = lower value",1.15
same,normalized growth,"locus YHR013C, strain ard1, stronger effect = lower value",1.01
same,normalized growth,"locus YHR027C, strain rpn1, stronger effect = lower value",0.996
same,normalized growth,"locus YHR030C, strain SLT2, stronger effect = lower value",1.05
same,normalized growth,"locus YHR079C, strain IRE1 (second series), stronger effect = lower value",1
same,normalized growth,"locus YHR079C, strain IRE1, stronger effect = lower value",1.04
same,normalized growth,"locus YHR094C, strain hxt1, stronger effect = lower value",1.01
same,normalized growth,"locus YHR129C, strain ARP1, stronger effect = lower value",1.02
same,normalized growth,"locus YHR142W, strain chs7, stronger effect = lower value",0.994
same,normalized growth,"locus YHR200W, strain rpn10, stronger effect = lower value",1.03
same,normalized growth,"locus YIL066C, strain RNR3, stronger effect = lower value",0.982
same,normalized growth,"locus YIL073C, strain SPO22, stronger effect = lower value",1
same,normalized growth,"locus YIL125W, strain kgd1, stronger effect = lower value",1
same,normalized growth,"locus YIR030C, strain dcg1, stronger effect = lower value",1
same,normalized growth,"locus YJL092W, strain hpr5, stronger effect = lower value",1.01
same,normalized growth,"locus YJL095W, strain BCK1 (second series), stronger effect = lower value",1.02
same,normalized growth,"locus YJL095W, strain BCK1, stronger effect = lower value",1.06 and 1.02
same,normalized growth,"locus YJL115W, strain asf1, stronger effect = lower value",1.01
same,normalized growth,"locus YJL129C, strain trk1, stronger effect = lower value",0.98
same,normalized growth,"locus YJL134W, strain LCB3, stronger effect = lower value",1
same,normalized growth,"locus YJL154C, strain vps35, stronger effect = lower value",0.993
same,normalized growth,"locus YJL164C, strain tpk1, stronger effect = lower value",0.996
same,normalized growth,"locus YJL166W, strain qcr8, stronger effect = lower value",0.989
same,normalized growth,"locus YJL168C, strain set2, stronger effect = lower value",1.01
same,normalized growth,"locus YJL187C, strain SWE1 (second series), stronger effect = lower value",1.04
same,normalized growth,"locus YJL187C, strain SWE1, stronger effect = lower value",1
same,normalized growth,"locus YJR066W, strain TOR1, stronger effect = lower value",0.979
same,normalized growth,"locus YJR075W, strain HOC1, stronger effect = lower value",1.02
same,normalized growth,"locus YKL009W, strain mrt4, stronger effect = lower value",0.972
same,normalized growth,"locus YKL068W, stronger effect = lower value",1
same,normalized growth,"locus YKL085W, strain MDH1 (second series), stronger effect = lower value",1
same,normalized growth,"locus YKL085W, strain MDH1, stronger effect = lower value",1
same,normalized growth,"locus YKL160W, strain elf1, stronger effect = lower value",0.966
same,normalized growth,"locus YKL190W, strain CNB1, stronger effect = lower value",0.999
same,normalized growth,"locus YKR001C, strain vps1, stronger effect = lower value",0.996
same,normalized growth,"locus YKR026C, strain gcn3, stronger effect = lower value",1
same,normalized growth,"locus YKR091W, strain srl3, stronger effect = lower value",0.996
same,normalized growth,"locus YLL001W, strain dnm1, stronger effect = lower value",1
same,normalized growth,"locus YLL026W, stronger effect = lower value",1
same,normalized growth,"locus YLL041C, strain sdh2, stronger effect = lower value",0.988
same,normalized growth,"locus YLR027C, strain aat2, stronger effect = lower value",1.01
same,normalized growth,"locus YLR039C, strain RIC1, stronger effect = lower value",0.774
same,normalized growth,"locus YLR058C, strain SHM2, stronger effect = lower value",1.01
same,normalized growth,"locus YLR102C, strain apc9, stronger effect = lower value",1.01
same,normalized growth,"locus YLR113W, strain HOG1, stronger effect = lower value",1.01
same,normalized growth,"locus YLR221C, strain rsa3, stronger effect = lower value",0.994
same,normalized growth,"locus YLR258W, strain gsy2, stronger effect = lower value",0.983
same,normalized growth,"locus YLR262C, strain YPT6 (second series), stronger effect = lower value",0.647 (active)
same,normalized growth,"locus YLR268W, strain sec22, stronger effect = lower value",0.958
same,normalized growth,"locus YLR320W, strain mms22, stronger effect = lower value",0.999
same,normalized growth,"locus YLR342W, strain FKS1, stronger effect = lower value",1.01
same,normalized growth,"locus YLR357W, strain rsc2, stronger effect = lower value",1.03
same,normalized growth,"locus YLR370C, strain arc18, stronger effect = lower value",0.996
same,normalized growth,"locus YLR371W, strain rom2, stronger effect = lower value",1.01
same,normalized growth,"locus YLR384C, strain iki3, stronger effect = lower value",1.01
same,normalized growth,"locus YLR418C, strain cdc73, stronger effect = lower value",1.04
same,normalized growth,"locus YML016C, strain PPZ1, stronger effect = lower value",1.01
same,normalized growth,"locus YML032C, strain rad52, stronger effect = lower value",0.98
same,normalized growth,"locus YML120C, strain ndi1, stronger effect = lower value",1.01
same,normalized growth,"locus YML124C, strain tub3, stronger effect = lower value",0.998
same,normalized growth,"locus YMR058W, strain fet3, stronger effect = lower value",1.01
same,normalized growth,"locus YMR078C, strain ctf18, stronger effect = lower value",0.999
same,normalized growth,"locus YMR125W, strain sto1, stronger effect = lower value",1.01
same,normalized growth,"locus YMR129W, stronger effect = lower value",0.99
same,normalized growth,"locus YMR205C, strain PFK2, stronger effect = lower value",0.975
same,normalized growth,"locus YMR223W, strain ubp8, stronger effect = lower value",1.01
same,normalized growth,"locus YMR231W, strain pep5, stronger effect = lower value",0.992
same,normalized growth,"locus YMR307W, strain GAS1, stronger effect = lower value",1.01
same,normalized growth,"locus YNL067W, strain RPL9B, stronger effect = lower value",1.05
same,normalized growth,"locus YNL071W, strain lat1, stronger effect = lower value",1.02
same,normalized growth,"locus YNL128W, strain TEP1, stronger effect = lower value",0.99
same,normalized growth,"locus YNL153C, strain GIM3, stronger effect = lower value",1.07
same,normalized growth,"locus YNL183C, strain NPR1, stronger effect = lower value",0.988
same,normalized growth,"locus YNL209W, strain ssb2, stronger effect = lower value",1.02
same,normalized growth,"locus YNL233W, strain BNI4, stronger effect = lower value",1.04
same,normalized growth,"locus YNL248C, strain rpa49, stronger effect = lower value",1.03
same,normalized growth,"locus YNL250W, strain rad50, stronger effect = lower value",1.05
same,normalized growth,"locus YNL271C, strain bni1, stronger effect = lower value",1.01
same,normalized growth,"locus YNL298W, strain CLA4, stronger effect = lower value",1.02
same,normalized growth,"locus YNL307C, strain MCK1, stronger effect = lower value",1.01
same,normalized growth,"locus YNL322C, strain KRE1 (second series), stronger effect = lower value",1
same,normalized growth,"locus YNL322C, strain KRE1, stronger effect = lower value",1
same,normalized growth,"locus YNR049C, strain mso1, stronger effect = lower value",1.01
same,normalized growth,"locus YNR052C, strain pop2, stronger effect = lower value",1.03
same,normalized growth,"locus YOL012C, strain htz1",0.642
same,normalized growth,"locus YOL147C, strain pex11, stronger effect = lower value",0.999
same,normalized growth,"locus YOR001W, strain rrp6, stronger effect = lower value",1
same,normalized growth,"locus YOR061W, strain CKA2, stronger effect = lower value",0.987
same,normalized growth,"locus YOR069W, strain VPS5, stronger effect = lower value",1
same,normalized growth,"locus YOR070C, strain gyp1, stronger effect = lower value",1.02
same,normalized growth,"locus YOR080W, strain dia2, stronger effect = lower value",1.01
same,normalized growth,"locus YOR083W, strain WHI5, stronger effect = lower value",1.01
same,normalized growth,"locus YOR106W, strain vam3, stronger effect = lower value",0.998
same,normalized growth,"locus YOR136W, strain idh2, stronger effect = lower value",1.01
same,normalized growth,"locus YOR144C, strain elg1, stronger effect = lower value",0.998
same,normalized growth,"locus YOR184W, strain ser1, stronger effect = lower value",0.971
same,normalized growth,"locus YOR231W, strain MKK1, stronger effect = lower value",0.991
same,normalized growth,"locus YOR265W, strain rbl2, stronger effect = lower value",0.984
same,normalized growth,"locus YOR270C, strain vph1, stronger effect = lower value",0.777 (active)
same,normalized growth,"locus YOR290C, strain snf2, stronger effect = lower value",1
same,normalized growth,"locus YOR316C, strain cot1, stronger effect = lower value",0.999
same,normalized growth,"locus YPL051W, strain arl3, stronger effect = lower value",0.983
same,normalized growth,"locus YPL055C, strain LGE1, stronger effect = lower value",0.979
same,normalized growth,"locus YPL078C, strain atp4, stronger effect = lower value",0.992
same,normalized growth,"locus YPL106C, strain sse1, stronger effect = lower value",1.06
same,normalized growth,"locus YPL240C, strain hsp82, stronger effect = lower value",1
same,normalized growth,"locus YPL241C, strain CIN2, stronger effect = lower value",0.983
same,normalized growth,"locus YPL256C, strain CLN2, stronger effect = lower value",1.04
same,normalized growth,"locus YPR119W, strain clb2, stronger effect = lower value",1.01
same,normalized growth,"locus YPR141C, strain kar3, stronger effect = lower value",1.01
same,normalized growth,"locus YPR163C, strain tif3, stronger effect = lower value",1.01
same,normalized growth,"locus YPR167C, strain met16, stronger effect = lower value",1.01
same,normalized growth,"strain wtn01, stronger effect = lower value",0.982
